KB-3-1 cytotox = kills parental KB-3-1 adenocarcinoma cells; KB-3-1 viability, CellTiter-Glo ATP luminescence, 72 h; Potency, µM (titrated, usually from 46.1 µM), usual class: cytotoxic; 1.4% of 400,000 active; AID 1347075; further: on the % scale 0 is the no-effect control and ±100 the full control effect; nearly all actives have a fitted effect of over 60% in size
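Cytotoxicity measured as CellTiter-Glo luminescence after 72 h at 37 C. Compound titrations were pinned onto drug-naive KB-3-1 parental adenocarcinoma cells grown in DMEM with 10% FBS, and normalized data fitted to concentration-response curves.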
SW480 rerep = induces DNA re-replication in SW480 colon adenocarcinoma cells | AID 624297 | 1.8% of 340,000 active | SW480 DNA re-replication, Hoechst DNA content imaging, 48 h | Potency, µM (highest dose often 46.1 µM), inactives show at the top dose re-replication activation, most hits filed as activators; further: % of control where 0% means no effect; nearly all actives have a fitted effect of over 55% in size
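Readout is total intensity of Hoechst-stained nuclei, excited at 405 nm and collected at 500-530 nm. Compound treatment lasted 48 hr at 37 C in 5% CO2 before staining.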
PINK1 modulator = changes PINK1 expression. PINK1 immunofluorescence, high-content cytometry, 24 h. Potency, µM (titrated, usually from 76.6 µM), for the others: at the top dose activation (PINK1 increase), hits mostly activators. 0.2% of 410,000 active. AID 624263; active means well fitted activation curve with a large enough effect; inconclusive means small, poorly fitted or top-dose-only effect; cell line not stated here; further: % of control where 0% means no effect; nearly all actives have a fitted effect of over 65% in size
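Fluorescence from anti-PINK1 antibody, together with nuclear and cell stains, was scanned on a laser-scanning cytometer. Before staining, stable-line cells were incubated 24 hours with compounds at 5 concentrations; primary antibody 12 h at 10 degrees C.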
MCF10A rereplic = DNA re-replication induction in MCF 10a cells | MCF 10A DNA re-replication, Hoechst nuclear intensity, 48 h | Potency, µM (series often up to 46.1 µM), without a hit: at the top dose activity, positive = re-replication, actives largely listed as activators | 2.9% of 350,000 active; further: % of control where 0% means no effect; nearly all actives have a fitted effect of over 50% in size
KB-V1 cytotox = kills drug-selected multidrug resistant KB-V1 cells | KB-V1 MDR cells viability, CellTiter-Glo, 72 h | Potency, µM (titrated, usually from 46.1 µM), hits mostly cytotoxic | 3.4% of 400,000 active | AID 1347076; further: on the % scale 0 is the no-effect control and ±100 the full control effect; nearly all actives have a fitted effect of over 60% in size
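Luminescent ATP read-out (CellTiter-Glo, 10 min) measures survival of drug-selected KB-V1 MDR cells after 72 h, 37 degrees C compound exposure. Medium: phenol-red-free DMEM, 10% FBS. Values from fitted concentration-response curves.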
Active calls of the source: *; i = inactive; ? = inconclusive; nt = not tested or not shown; ! = a repeat was not active; [ ] = another dose, or the depositor's remark. The list is not random: actives were taken first. Their share in the collection is about 6.7%. Unless noted, the call rests on the fitted dose curve; in most records, active means well fitted curve in the direction sought with a large enough effect; inconclusive means small, poorly fitted or top-dose-only effect, or another doubt; inactive means no such curve, though single readings can be large; an effect the other way counts as inactive or inconclusive. Potency means the concentration at half of the fitted maximal effect.

SMILES | KB-3-1 cytotox | SW480 rerep | PINK1 modulator | MCF10A rereplic | KB-V1 cytotox
CCN(CC)c1ccc(-c2n[nH]c(=S)n2-c2ccccc2)cc1 | 13µM* | ? | 7.9% | ? | 23.1µM*
O=C(CSc1nc(-c2ccco2)cc(C(F)(F)F)n1)Nc1ccc2c(c1)OCO2 | ? | -7.1% | 9.6%[38.3 µM] | -2.2% | 18.4µM*
COc1ncc2nc(-c3ccc(Cl)cc3)c(=O)n(Cc3cccs3)c2n1 | nt | nt | 1.2% | nt | nt
O=c1cc(-c2ccc(OCc3ccccc3)cc2)oc2cc(OCc3ccccc3)cc(OCc3ccccc3)c12 | i | 0.5% | 0.4% | 1.1% | i
Cc1ccc(C2=C(O)c3ccccc3C(=O)C2=O)cc1 | i | 0.3% | 1.3% | -2.9% | i
CN=c1sc2c(n1C)C(=O)c1ccccc1C2=O | ? | 13µM* | 8.6% | 8.2µM* | ?
CCOc1cc(/C=C2\N=C(C)OC2=O)cc(Br)c1OCCc1ccccc1 | ? | -4.6% | 2.5%[38.3 µM] | -3.9% | i
Brc1ccc(OCc2ccccc2)c(CNCc2ccncc2)c1 | ? | ? | -1.3%[38.3 µM] | ? | 16.4µM*
CC(=O)N1CCC(C(=O)N2c3ccccc3N=C(c3ccc(C(F)(F)F)cc3)C2C(=O)NC(C)C)CC1 (stereo not drawn) | i | nt | nt | nt | i
COc1ccc(C2CC(c3cccs3)=NN2C(=O)CSc2nncn2C)cc1OC (stereo not drawn) | i | -6.8% | 0.7% | 4.61µM* | ?
COc1ccc(NC(=O)C2CCCN(c3nc(C)cc(C)n3)C2)cc1 (stereo not drawn) | i | -24.2% | 6.6% | 2.91µM* | ?
Cc1nn(-c2ccccc2)c2sc(C(=O)Nc3cccc(O)c3)cc12 | ? | nt | 1.2% | nt | i
Cc1ccc(Cn2c(C(C)NC(=O)c3ccccc3)nc3ccccc32)cc1 (stereo not drawn) | i | nt | -0.4% | nt | i
COc1cccc(C(=O)CSc2nc3ccccc3n2CC(=O)N2CCOCC2)c1 | i | -1.0% | 2.3%[38.3 µM] | 4.5% | 20.6µM*
COc1ccc(CNC(=O)C(=O)NCC2OCCCN2S(=O)(=O)c2cccs2)cc1 (stereo not drawn) | i | -4.1% | 0.3% | -2.9% | i
Cn1cnc([N+](=O)[O-])c1S(=O)(=O)Oc1cccc2ccccc12 | ? | 6.51µM* | 0.1% | 5.8µM* | ?
CCOC(=O)N1CCN(C(=O)C2CCCN(S(=O)(=O)c3ccc(F)cc3)C2)CC1 (stereo not drawn) | i | -10.1% | 0.0% | -3.2% | i
COc1ccc2c(c1)OC(C)CN(CCNC(=O)c1csc(-c3cccs3)n1)C2 (stereo not drawn) | nt | nt | -1.1% | nt | nt
Cc1cnnn1-c1ccc(C(=O)CCl)cc1 | ? | ? | 6.5% | 29.1µM* | i
O=C(NCCN1CCOCC1)c1ccc2c(c1)N(Cc1ccccc1)C(=O)c1ccccc1S2 | i | -12.1% | -1.0% | ? | i
CSc1nc(N)nc(SCC(=O)c2ccc(C)cc2)c1C#N | i | ? | 7.0% | 5.8µM* | i
CCOC(=O)c1c(/N=C/N(C)C)sc(C)c1C | i | -6.9% | -1.2% | 0.6% | i
COC(=O)N/N=C\c1ccccc1OC/C=C/c1ccccc1 | i | 16.4µM* | 5.1% | ? | i
Cc1ccc(C)c(OCCn2c(-c3ccc(Cl)cc3)nc3ccccc3c2=O)c1C | i | nt | 1.9% | nt | ?
C[C@@H]1CN(Cc2ccc3c(c2)CN(C(=O)CN2CCOc4ccccc4C2)CCO3)C[C@H](C)O1 | nt | nt | 0.8% | nt | nt
SMILES | KB-3-1 cytotox | SW480 rerep | PINK1 modulator | MCF10A rereplic | KB-V1 cytotox
O=C1c2ccccc2C(=O)N1c1cccc(N2C(=O)c3ccccc3C2=O)n1 | i | nt | 0.9% | nt | i
Cc1onc(-c2ccccc2Cl)c1C(=O)N1CCN(c2ccccc2)CC1 | i | 18.5% | -2.1%[38.3 µM] | -18.1% | 20.6µM*
C=CCOc1ccc(Cl)cc1-c1noc(-c2csc([C@H]3C[C@H](O)[C@@H](CO)O3)n2)n1 | i | nt | 0.7% | nt | i
Cc1noc(C)c1C(=O)Nc1nc(-c2ccc(F)c(F)c2)cs1 | i | -8.2% | 12.0% | -6.2% | 20.6µM*
COc1ccc(-c2c[n+](CC(=O)OC3CC(C)CCC3C(C)C)c3n2CCC3)cc1 (stereo not drawn) | i | -32.3% | 39.8µM* | 0.82µM* | i
Cc1cccc(CCNC(=O)C2CCC(CNS(=O)(=O)c3ccccc3)CC2)c1 (stereo not drawn) | i | nt | 1.3% | nt | i
Cc1ccc2nc(-c3ccco3)c(CC3CCCCC3)n2c1 | i | nt | 3.2% | nt | i
COCCn1nnnc1C(c1cc2cc(C)cc(C)c2[nH]c1=O)N1CCN(c2ccccc2F)CC1 (stereo not drawn) | i | 0.9% | -0.3%[38.3 µM] | 1.9% | 23.1µM*
Cn1cc(-c2nc3cncnc3n(CCN)c2=O)c2ccccc21 | nt | nt | 5.9% | nt | nt
COC(=O)Cc1ccc(NC(=S)Nc2cccc(C)n2)cc1 | ? | -8.2% | 1.1% | -7.2% | 20.6µM*
COc1ccc(OC)c(C2=Nn3c(nnc3-c3cc(OC)c(OC)c(OC)c3)SC2)c1 | i | 23.5% | 0.0%[38.3 µM] | -1.5% | 1.3µM*
O=C(COC(=O)Cc1ccc(F)cc1)NCc1ccco1 | i | 11.6µM* | 0.2% | 2.7% | i
CCCn1c2ccccc2c2cnn(CC(=O)N3CCOCC3)c(=O)c21 | i | 9.3% | -0.7% | -9.1% | i
COc1cc(/C=C(\C#N)C(=O)Nc2ccccc2F)ccc1OCCN1CCOCC1 | ? | ? | -0.3% | 4.6% | i
O=C(CN(CCc1ccccc1)S(=O)(=O)c1ccc(Cl)cc1)N/N=C/c1ccc2c(c1)OCO2 | i | -53.3% | ? | -1.2% | 9.2µM*
C=CCOC(=O)C1=C[C@@H](c2cn(C(C)=O)c3ccccc23)C[C@@H](OCc2ccc(CO)cc2)O1 | i | -29.1% | 0.6% | 23.1µM* | i
COc1ccc(C(CCNCc2ccc(N(C)C)cc2)C(C)C)cc1 (stereo not drawn) | i | ? | ? | ? | 16.4µM*
CCN(CC(=O)Nc1ccc2c(c1)OCCO2)S(=O)(=O)c1ccc(C)cc1 | i | -4.0% | 6.6%[38.3 µM] | 12.5% | 16.4µM*
CCOc1ccccc1N1CCN(CC(=O)Nc2nccs2)CC1 | i | nt | 2.7% | nt | i
CCCc1c(C(=O)N/N=C(\C)c2ccc(O)cc2)nnn1-c1nonc1N | i | -3.6% | 0.1% | ? | ?
CN(C)c1ccc(N=Nc2nc3ccccc3n2C)cc1 | i | ? | 2.1% | -1.4% | ?

From PubChem BioAssay
